# CYP2C9 act: CYP2C9 (human) activation; recombinant CYP2C9, luciferin-H conversion, luminescence; hits give high values; factor 1 = untreated enzyme, 0 = blocked; activation factor at 5 µM; actives 1.4% (n = 96,000);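 active = activation factor of 2 or more for CYP2C9 at a 5 µM dose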
# Cav3 T inh: human Cav3.2 channel inhibition, primary screen | O95180 | Cav3.2-expressing cells, Fluo-4 calcium fluorescence FDSS; hits give low values | B-score at 10 µM | actives 4% (n = 100,000) | AID 449739;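 active = single-dose well whose peak fluorescence ratio is a statistical outlier from its plate by either plate-standardised score or position-corrected B-score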
# CYP2C19 activ: increases human CYP2C19 enzyme activity. AID 1025. activation factor at 5 µM. P33261. recombinant CYP2C19, luciferin-H EGE luminescence; hits give high values; 0 = fully inhibited enzyme, 1 = untreated enzyme. 96,000 tested, under 10 active;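 active = activation factor of at least 2 at 5 µM in the primary screen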
# Target sequence (P33261 whole entry, looked up): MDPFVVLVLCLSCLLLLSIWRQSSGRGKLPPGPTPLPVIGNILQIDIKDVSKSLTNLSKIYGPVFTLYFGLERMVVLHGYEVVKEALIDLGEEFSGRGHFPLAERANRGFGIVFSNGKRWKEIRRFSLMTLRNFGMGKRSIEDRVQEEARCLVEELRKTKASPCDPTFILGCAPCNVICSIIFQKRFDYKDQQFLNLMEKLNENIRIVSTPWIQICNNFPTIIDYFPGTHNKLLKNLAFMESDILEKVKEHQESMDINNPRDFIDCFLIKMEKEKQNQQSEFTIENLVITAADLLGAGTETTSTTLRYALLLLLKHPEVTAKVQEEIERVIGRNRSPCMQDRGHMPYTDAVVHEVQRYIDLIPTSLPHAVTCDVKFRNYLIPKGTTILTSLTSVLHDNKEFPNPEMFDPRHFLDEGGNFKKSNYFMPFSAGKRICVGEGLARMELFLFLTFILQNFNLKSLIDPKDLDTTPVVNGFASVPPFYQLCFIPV
# CYP2C9 inhib: blocks human cytochrome P450 2C9; P11712; CYP2C9 Supersomes, luciferin-H conversion, luminescence; inhibition, % at 5 µM; actives 20% (n = 96,000); AID 777;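 active = blocking of liver enzyme CYP2C9 beyond about 50% at 5 µM, limit read from the data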
# CYP2C19 inhib: blocks human cytochrome P450 2C19; P33261; CYP2C19 Supersomes, luciferin-H EGE luminescence, 30 min; inhibition, % at 5 µM; actives 21% (n = 96,000); AID 778;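 active = CYP2C19 inhibition above a set limit at 5 µM in the primary screen, cut at about 50% in these data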
# A number is an active result; . = inactive; / = no result shown. Most compounds without a hit are left out; they make up all but 27% or so of the library.
SMILES,CYP2C9 act,Cav3 T inh,CYP2C19 activ,CYP2C9 inhib,CYP2C19 inhib
CCN1CCN(C(c2ccc(OC)c(OC)c2)c2nnnn2C(C)(C)C)CC1 (configuration not stated),.,/,.,.,.
COc1ccc(C)cc1NS(=O)(=O)c1cc(C)ccc1C,.,.,.,.,.
Cc1ccc(-c2nc(N/N=C/c3ccccc3[N+](=O)[O-])c3ccccc3n2)cc1,.,.,.,.,.
CCC(=O)Nc1ccc(S(=O)(=O)N2CCOCC2)cc1,.,.,.,.,.
C=CCn1c(N)c(C(=O)N2CCOCC2)sc1=S,.,.,.,70,.
CC(=O)Nc1ccc(-c2nc3c(C)cccc3[nH]2)cc1,.,.,.,.,.
Cc1cc(C(=O)CSc2nnc(C3COc4ccccc4O3)n2C)c(C)n1-c1ccc(F)cc1 (configuration not stated),.,-7.9,.,50,.
CCN(Cc1cc2ccc(C)cc2[nH]c1=O)C(=O)c1ccncc1,.,.,.,.,68
O=C(CSc1nc2ccccc2[nH]1)NC1CCS(=O)(=O)C1 (configuration not stated),.,.,.,.,.
CCn1cc(Cl)c(C(=O)N2N=C3/C(=C/c4cccs4)CCCC3C2c2cccs2)n1 (configuration not stated),/,-5.61,/,/,/
CN(Cc1nc(-c2ccccn2)no1)S(=O)(=O)c1ccc(Br)cc1,.,.,.,61,61
CC1(C(=O)NC2CCCC2)CCC(=O)N1CCC1=CCCCC1 (configuration not stated),.,.,.,.,.
CCOC(=O)c1c(C)oc2c1c1c(c3ccccc32)OCN(Cc2ccccn2)C1,.,.,.,54.0,.
COC(CNC(=O)c1cc(C(=O)c2c(-c3c(Cl)cccc3Cl)noc2C)c[nH]1)OC,.,.,.,.,.
CC(=O)C1=C(C)NC(SCC(N)=O)=C(C#N)C1C (configuration not stated),.,.,.,.,.
CCOC(=O)c1c(NC(=O)CSc2nnc(-c3cccnc3)o2)sc(C(C)=O)c1C,.,.,.,65.4,.
CCc1ccc(S(=O)(=O)NCCc2csc(-c3ccccc3)n2)s1,.,-4.48,.,74.2,92.7
COC(=O)c1ccc(CSc2nnc(-c3c[nH]c4ccccc34)n2C)o1,.,.,.,78,93
COCCn1cnnc1SCC(=O)Nc1ccccc1C(=O)Nc1ccc2c(c1)OCO2,.,.,.,94,58
COc1ccc(NC(=O)c2cc(-c3cc(C)cc(C)c3O)n[nH]2)cc1Cl,.,.,.,.,.
Cc1cc(C(=O)NC(C)c2ccc3c(c2)OCO3)cs1 (configuration not stated),.,.,.,60,90
Cc1ccc(CNC(=O)C2CC3Cn4c(nc5cc(Cl)c(Cl)cc54)C3N2C)o1 (configuration not stated),/,.,/,/,/
CCOC(=O)c1c(-c2ccccc2)oc2ccc(O)c(CN3CCOCC3)c12,.,.,.,.,56.3
O=C(CCC1COc2ccccc2O1)Nc1ccc(Cl)cn1 (configuration not stated),.,-5.9,.,.,75
O=C(NCc1cccc(C(F)(F)F)c1)C1CC(c2ccccc2C(F)(F)F)=NO1 (configuration not stated),/,.,/,/,/
SMILES,CYP2C9 act,Cav3 T inh,CYP2C19 activ,CYP2C9 inhib,CYP2C19 inhib
COc1ccc(Cl)cc1S(=O)(=O)n1ccnc1C(C)C,.,.,.,.,73.7
CC1(C)Oc2ccc(C#N)cc2[C@@H](N2CCCC2=O)[C@@H]1O,/,.,/,/,/
O=C(CN1CCN(S(=O)(=O)c2ccccc2)CC1)Nc1ccc(Cl)c(Cl)c1,.,-3.69,.,.,77.1
COCCn1c(SCC(=O)NCC2CCCO2)nc2c(c1=O)SC(C)C2 (configuration not stated),.,.,.,.,.
O=C(CCN1C(=O)c2ccccc2C1=O)OCn1nnc2ccccc2c1=O,.,.,.,.,.
Cn1cccc1C(=O)OCc1cc(Cl)cc2c1OCOC2,2.2,.,.,.,.
O=c1c2cnn(-c3ccc(F)cc3)c2ncn1Cc1ccccc1,/,.,/,/,/
CCN(CC)C(=O)C1CCN(S(=O)(=O)c2cccc3nonc23)CC1,.,.,.,.,65
Cc1c(Br)c([N+](=O)[O-])nn1CC(=O)NCc1cccnc1,.,.,.,68.3,89.8
C=CCn1c2ccccc2c2nnc(SC(CC)C(=O)Nc3sc4c(c3C#N)CCCC4)nc21 (configuration not stated),.,.,.,72.6,53.3
O=C(/C=C/c1ccccc1)N1CCC(Cc2ccccc2)CC1,.,/,.,.,.
C=CCNC(=O)C1CC2Cn3c(nc4cc5ccccc5cc43)C2N1C (configuration not stated),/,.,/,/,/
O=C(Nc1nc2ccccc2s1)C1CC(=O)N(c2ccc(Cl)cc2)C1 (configuration not stated),.,-4.7,.,54,.
CCN1CCN(C(=O)c2cc3sccc3n2CC(=O)c2ccccc2)CC1,.,.,.,.,59
CCCCNS(=O)(=O)c1ccc(NS(=O)(=O)c2c(C)cc(C)cc2C)cc1,.,.,.,98,85
Cc1cccc(NC(=O)CSc2nnc(CSc3nc(C)cc(C)n3)o2)c1,.,.,.,.,89
O=S(=O)(c1cccc(S(=O)(=O)N2CCN(c3ncccn3)CC2)c1)N1CCOCC1,/,.,/,/,/
CSc1ccccc1NC(=O)c1cccnc1,.,.,.,.,.
Cc1cc(C)cc(C(=O)NCCn2cc(SCC(=O)N3CCOCC3)c3ccccc32)c1,.,.,.,.,.
COc1cc(NC(=O)c2ccco2)ccc1NC(=O)C(C)C,.,.,.,.,.
O=C(COc1ccc(Cl)cc1)NCc1nnc(SCC(=O)NCc2ccc3c(c2)OCO3)o1,.,.,.,70,.
CCN(CCCNC(=O)Cn1ncc2c(=O)oc3ccccc3c21)c1cccc(C)c1,.,/,.,70.2,64.1
N#Cc1c(NC(=O)CSc2nc3c(c(C(F)(F)F)n2)CCc2ccccc2-3)sc2c1CCCC2,.,.,.,.,.
O=c1c2c(n3nnnc3n1Cc1ccccc1)-c1ccccc1CC21CCCC1,.,.,.,72,.
CC(=O)c1ccc(NS(=O)(=O)Cc2ccccc2)cc1,.,.,.,97,93
SMILES,CYP2C9 act,Cav3 T inh,CYP2C19 activ,CYP2C9 inhib,CYP2C19 inhib
COc1ccc(NC(=O)C(C)N2c3cccc4cccc(c34)S2(=O)=O)cc1OC (configuration not stated),/,.,/,/,/
Cc1ccc(NC(=O)CS(=O)CC(=O)NCCCN(C)c2ccccc2)cc1 (configuration not stated),.,.,.,84.4,60.5
O=C(Nn1cnnc1)c1ccccc1-c1ccccc1,.,.,.,.,.
Clc1ccc(-c2nnc3sc(-c4ccco4)nn23)c(Cl)c1,.,/,.,.,.
CCOC(=O)c1ccccc1NC(=O)CCNC(=O)Cn1cnc2ccccc2c1=O,.,.,.,51.6,.
CCn1c(SCC(=O)Nc2cccc(C(C)=O)c2)nnc1C(C)C,.,.,.,.,.
Cn1c(C(=O)NCCN2CCCCCC2)cc2c(=O)n(C)c3ccccc3c21,.,.,.,.,.
CSc1ccc(Cl)c(C(=O)OCC(=O)NCc2ccco2)c1,.,.,.,.,93
C/C(=N\Nc1ccc([N+](=O)[O-])cc1)c1cccc(N)c1,.,.,.,.,90.4
Cc1ccc2[nH]c3c(=O)n(CCN4CCOCC4)cnc3c2c1,.,.,.,.,.
CCOc1cccc(OCCCNCCCOC)c1,.,.,.,.,.
O=C(CCCn1c(=O)c2sccc2n(CC(=O)NCc2ccco2)c1=O)NCc1ccco1,.,.,.,.,.

# Bioassay records from PubChem.
